Screen size: about 340,000 compounds; about 8,500 (2.5%) were called active. For the sample, actives were picked, then their nearest neighbours and some compounds at random. A number with no mark means an inactive call.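 How the source made its calls: active means melting temperature shift of at least 10% of the positive control shift, at one fixed dose; inactive means the rest.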

The subject of this experiment is Glutamate receptor ionotropic, NMDA 3A (GRIN3A) ligand-binding domain. Briefly: binders of NR3A ligand-binding domain, primary screen, biophysical, differential scanning fluorimetry, uHTS (AID 1259313). Particulars: NR3A LBD differential scanning fluorimetry, at 25 µM, active compounds read high, 0% = protein alone, 100% = glycine-bound protein. On the technique in general: DSF heats the sample and reads unfolding from a dye or from intrinsic fluorescence.
For `COc1cc(-c2c(-c3ccc4c(c3)OCO4)noc2C)ccc1F`, the Tm shift relative to glycine control was -2.27%.
The same measure for `COc1ccc2[nH]c3c(c2c1)CCN1C(=O)C(CC(=O)NCc2cccc(C(F)(F)F)c2)C[C@H](C(=O)N2CCOCC2)[C@@]31C` (some centres undefined): -2.74%.
Turning to `O=C(Nc1ccc(Sc2ccc(Br)cc2)cc1)c1ccco1`, the Tm shift relative to glycine control is 11.6% (active).
Next, `Cc1ccc(CN2C(=O)N/C(=C/c3cc(C)n(-c4ccccn4)c3C)C2=O)cc1`: 57.7% (active).
The same measure for `CNC(=O)c1nnn(-c2ccccc2)c1C(=O)NC`: 4.23%.
Turning to `COc1ccc(NC(=O)NC2CC3CCCC(C2)N3Cc2ccccc2)cc1` (centres undefined), the Tm shift relative to glycine control was 0%.
Next, `O=C(CCCCCn1c(=S)[nH]c2cc3c(cc2c1=O)OCO3)N1CCN(c2ccc(F)cc2)CC1`: 11.6% (active).
Next, `CN(CC(=O)NCCc1ccc(S(N)(=O)=O)cc1)CC(=O)Nc1ccc(F)c(F)c1F`: -1.98%; `CCOC(=O)CNC(=O)CSc1nnc(COc2ccc(Cl)cc2)n1CC`: -0.34%.
The same measure for `Cc1cccc(N2C(=O)c3ccc(C(=O)Nc4cccc(C(=O)O)c4)cc3C2=O)c1`: 11.6% (active); for `COC1=CCC2([N+](=O)[O-])CN(CC(=O)O)CC1([N+](=O)[O-])C2` (centres undefined): -3.94%.
Consider `C=CCN1C(=O)C(O)(CC(=O)c2ccc(Cl)cc2)c2ccccc21` (centres undefined), for which the Tm shift relative to glycine control is -2.1%.
The same measure for `N#CCC(=O)NC1CCC(CC2CCC(NC(=O)CC#N)CC2)CC1` (centres undefined): 0.51%.
Next, `CCC[C@@H]1C[C@@]1(CCC)[C@@H](NC(=O)c1ccccc1)c1ccc(C(=O)OC)cc1`: -0.95%; `COc1ccccc1N(CC(=O)N1CCCCC1)S(=O)(=O)c1ccccc1`: 0.84%; `CC(CNC(=O)Cn1cnc2c(OCc3ccccc3)ncnc21)c1ccccc1` (centres undefined): 16.8% (active).
For `CN(CC#CCC(c1ccccc1)c1ccccc1)C(C)(C)C`, the Tm shift relative to glycine control was -1.63%.
Next, `COc1ccc2oc(=O)cc(-c3cc4ccccc4o3)c2c1`: -4.08%; `CCC12CN3CC(CC)(CN(C1)C31C(=O)N(C)c3ccc(C)cc31)C2=O` (centres undefined): 0%; `Cc1cc([N+](=O)[O-])c(NC2CCCCC2)c([N+](=O)[O-])c1`: 1.28%.
The same measure for `Cn1nnnc1SCC(=O)N1CCN(C(c2ccccc2)c2ccccc2)CC1`: 11% (active); for `COCCCNC(=S)N(Cc1ccccc1)Cc1ccc(F)cc1`: 0.84%.
The same measure for `C/C(CC(O)(/C=N/O)c1ccccc1)=N\O` (centres undefined): 1.21%.
As for `COc1cc(NC(=O)Nc2ccc(C)cc2)cc([N+](=O)[O-])c1`, the Tm shift relative to glycine control was 32.9% (active).
Take `Cc1cc(C)nc(SCc2cn3c(C)cc(C)nc3n2)n1`: the Tm shift relative to glycine control was -0.2%.
The same measure for `Cc1cccc(C(=O)Nc2ccc(C(=O)N/N=C/c3cccc(C)n3)cc2)c1`: -13.7%; for `CC(=O)Nc1ccc(C(=O)NNC(=O)CCCCC(=O)NNC(=O)c2ccc(NC(C)=O)cc2)cc1`: -2.46%.
The same measure for `CCN(CC(=O)NC(C)C)C(=O)c1cc(S(=O)(=O)N2CCCCC2)ccc1N1CCCCC1`: -0.99%.
The same measure for `Cc1ccccc1NCC(=O)N/N=C\c1ccc([N+](=O)[O-])s1`: 11.5% (active).
For `CC1(C)CC(CNCCC(c2ccc(F)cc2)c2ccco2)CCO1` (centres undefined), the Tm shift relative to glycine control was 0.16%.
The same measure for `CSc1cc(C)[nH]c(=O)n1`: 1.65%; for `CC[C@]12c3[nH]c4ccc(OC)cc4c3CCN1C(=O)C(CC(=O)NCCN1CCOCC1)C[C@@H]2C(=O)N1CCN(C(=O)C2CC2)CC1` (some centres undefined): -2.01%.
The same measure for `O=S(=O)(Nc1ccccc1Cl)c1cccc2nsnc12`: -0.29%; for `COc1ccc(NS(=O)(=O)c2cc(C(=O)Nc3ccccc3C(=O)O)ccc2C)cc1`: 1.75%.
The same measure for `CC1(C)C/C(=C(/C#N)C(N)=O)CCO1`: 1.51%; for `NC(=O)C1CC(=O)N(c2ccc(OCC(=O)NCc3ccccc3)cc2)C1` (centres undefined): -0.09%.
As to `COc1ccc(C(CNC(=O)c2cccc(NS(=O)(=O)c3ccc(C)c(F)c3)c2)N2CCCC2)cc1` (centres undefined), the Tm shift relative to glycine control was -1.75%.
The same measure for `Cc1ccc(-c2cc(C(=O)NN)n[nH]2)o1`: -1.08%; for `Oc1[nH]c2ccccc2c1N=Nc1c(F)c(F)c(F)c(F)c1F`: 9.33%; for `COc1ccc(S(=O)(=O)NCC(c2ccco2)N2CCOCC2)cc1` (centres undefined): 0.48%.
Next, `Nc1ccc(SCCN2C(=O)c3ccccc3C2=O)cc1`: -0.18%; `O=C(Nc1ccc(Cl)c(Cl)c1)N1CC=C(c2ccccc2)CC1`: 12.9% (active).
In the case of `COc1ccc(N(CC(=O)Nc2ccc(C)cc2C)S(=O)(=O)c2ccccc2[N+](=O)[O-])c(OC)c1`, the Tm shift relative to glycine control was -2.12%.
The same measure for `COC(=O)c1cc(Oc2ccc(S(=O)(=O)N3CCOCC3)cc2[N+](=O)[O-])cc(C(=O)OC)c1`: 0.08%.
Turning to `CCN(CC)C(=O)Oc1ccc(OC(=O)N(CC)CC)cc1`, the Tm shift relative to glycine control was -0.08%.
The same measure for `CC(NC(=O)c1ccccc1)C(=O)OCC(=O)Nc1cccc(S(=O)(=O)N2CCCC2)c1` (centres undefined): -1.26%.
For `Cc1ccc(NC(=O)c2cccc(S(=O)(=O)N3CCCc4ccccc43)c2)nc1`, the Tm shift relative to glycine control is 2.57%.
Next, `COc1ccc(-c2cc(C(=O)N3CCN(Cc4ccc5c(c4)OCO5)CC3)on2)cc1OC`: -2.25%; `O=C(CN1CCN(S(=O)(=O)c2ccc(F)cc2)CC1)Nc1ccccc1F`: -1.4%.
Next, `Cc1ccc(S(=O)(=O)N2CCN=C2SCc2c(F)cccc2Cl)cc1`: 0.68%; `O=C(NNC(=O)c1ccccc1O)c1ccccc1O`: 2.79%; `COc1cc(C(=O)Nn2c(O)c(C3=c4ccccc4=NC3=O)sc2=S)ccc1O`: 11.1% (active).
Take `CN(CC(=O)Nc1c(Cl)cccc1Cl)C(=O)CNC(=O)C1CCCCC1`: the Tm shift relative to glycine control was 0.17%.
The same measure for `O=C(CN1CCOCC1)Nc1c(Cl)cc(Cl)cc1Cl`: -2.33%.
The same measure for `C/C(=N/Nc1ccc(Cl)cc1)c1cnnc(-c2ccccc2)n1`: 10.3% (active); for `COC(C(=O)NCc1ccccc1C)c1ccccc1` (centres undefined): -0.62%.
The same measure for `COc1ccc(Br)c2c1C(=O)CC2`: 2.15%; for `Nn1c(SCc2ccccc2)nnc1C1CCCCC1`: 1.23%; for `O=C(Nc1ccc(O)cc1)c1ccc(NC(=O)c2ccco2)cc1`: 25% (active).

The record behind these values is PubChem BioAssay AID1259313 (Sanford-Burnham Center for Chemical Genomics, 2017).
